Experimental findings from PubChem BioAssay (EPA / NIEHS) are described below.

Assay [1] is described as follows: ATG_M_06_XSP2: Attagene TRANS-FACTORIAL Multi-Species (XSP2) HepG2 Assay for M06 Transcription Factor (Internal Marker) (AID 2283811).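 Further: hits are increases in signal above the DMSO baseline.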 The essentials:
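HepG2 cells transiently transfected with GAL4-UAS multi-reporter constructs, dosed 24 h with 3 nM 6-alpha-fluorotestosterone plus 1.5 nM norgestrel present to stimulate androgen receptor. Reporter mRNA quantified by RT-PCR, 6-FAM labelling, HpaI digestion and capillary electrophoresis; gain-of-signal fitted versus DMSO baseline.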

The test system of assay [2] is turtle Estrogen Receptor (ERa), gene 101933533. As to the kind of experiment: ATG_trERa_XSP2: Attagene TRANS-FACTORIAL Multi-Species (XSP2) HepG2 Assay for turtle Estrogen Receptor (ERa) (AID 2283812).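 Further: human HepG2 liver cells transiently expressing turtle ERa-Gal4 chimeric receptor; actives raise reporter signal above DMSO so AC50 reflects agonist activity.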 The essentials:
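HepG2 cells transiently transfected with GAL4-UAS reporter units expressing turtle ERa-Gal4 chimera. Reporter mRNA measured after 24 h dosing by RT-PCR, fluorescent labelling and capillary electrophoresis; gain of signal fitted versus DMSO.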

Assay [3] has as its target Estrogen receptor beta (Homo sapiens) (UniProt Q92731). In words: ATG_hERb_XSP2: Attagene TRANS-FACTORIAL Multi-Species (XSP2) HepG2 Assay for human Estrogen Receptor (ERb) (AID 2283813).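 Further: actives raise reporter mRNA above DMSO so AC50 reflects agonist induction.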 The essentials: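 HepG2 cells transiently transfected with GAL4-UAS reporter units and chimeric human ERb-Gal4, 24 h exposure. Reporter mRNA quantified by RT-PCR with FAM labelling, HpaI digestion and capillary electrophoresis; gain of signal versus DMSO.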

The target of assay [4] is zebrafish Estrogen Receptor (ER1), esr1 (gene 259252) (UniProt P57717). In words: ATG_zfER1_XSP2: Attagene TRANS-FACTORIAL Multi-Species (XSP2) HepG2 Assay for zebrafish Estrogen Receptor (ER1) (AID 2283816). The essentials:
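HepG2 cells transiently transfected with a GAL4-UAS reporter and a chimeric zebrafish ER1-Gal4 construct, dosed 24 h. Reporter mRNA quantified by RT-PCR, labelling, HpaI digestion and capillary electrophoresis, relative to DMSO.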

Assay [5] deals with chicken Estrogen Receptor (ERa), ESR1 (gene 396099) (UniProt P06212). As to the kind of experiment: ATG_chERa_XSP2: Attagene TRANS-FACTORIAL Multi-Species (XSP2) HepG2 Assay for chicken Estrogen Receptor (ERa) (AID 2283817).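 Further: actives raise reporter signal above DMSO so AC50 reflects ER activation.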 The procedure, abridged:
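HepG2 cells transiently transfected with multiplexed GAL4-UAS reporter units expressing chimeric chicken ERa-Gal4; 24 h compound exposure. Reporter mRNA measured by RT-PCR with 6-FAM labelling, HpaI digestion and capillary electrophoresis; gain-of-signal fitted versus DMSO.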

The subject of assay [6] is zebrafish Estrogen Receptor (ER2a), gene 317734. As to the kind of experiment: ATG_zfER2a_XSP2: Attagene TRANS-FACTORIAL Multi-Species (XSP2) HepG2 Assay for zebrafish Estrogen Receptor (ER2a) (AID 2283818).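 Further: hits raise reporter mRNA so AC50 reflects activation of zebrafish ER2a.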 The essentials:
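HepG2 cells transiently transfected with GAL4-UAS reporter units and chimeric zebrafish ER2a-Gal4, exposed 24 h; medium contains 3 nM 6-alpha-fluorotestosterone and 1.5 nM norgestrel. Reporter mRNA quantified by RT-PCR, HpaI digestion, capillary electrophoresis; gain versus DMSO.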

The test system of assay [7] is frog Estrogen Receptor (ER), gene 398734. As to the kind of experiment: ATG_frER1_XSP2: Attagene TRANS-FACTORIAL Multi-Species (XSP2) HepG2 Assay for frog Estrogen Receptor (ER) (AID 2283821).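 Further: hits raise reporter mRNA above DMSO baseline so potency means agonist or activator.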 The procedure, abridged: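 HepG2, transient MRTU transfection, chimeric NR-GAL4/UAS reporters; 24 h compound exposure, 24-well. Readout: reporter mRNA via RT-PCR + capillary electrophoresis, fluorescence. Positive fit vs DMSO baseline.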

In assay [8] the test system is zebrafish Estrogen Receptor (ER2b), gene 317733. As to the kind of experiment: ATG_zfER2b_XSP2: Attagene TRANS-FACTORIAL Multi-Species (XSP2) HepG2 Assay for zebrafish Estrogen Receptor (ER2b) (AID 2283823).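 Further: fitted upward as reporter gain over DMSO so potency reflects activation.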 The essentials:
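In this multiplexed trans-activation format, HepG2 cells expressing exogenous NR-Gal4 fusions drive GAL4-UAS reporters. Exposure lasts 24 h, and reporter mRNA induction is read by RT-PCR with capillary electrophoresis detection.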

The target of assay [9] is mouse Peroxisome Proliferator-activated Receptor gamma (PPARg), Pparg (gene 19016) (UniProt P37238). In words: ATG_mPPARg_XSP1: Attagene TRANS-FACTORIAL Multi-Species (XSP1) HepG2 Assay for mouse Peroxisome Proliferator-activated Receptor gamma (PPARg) (AID 2283802). The essentials:
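HepG2 cells transiently transfected with GAL4-UAS reporter units driven by mouse PPARg–GAL4 chimera; 3 nM 6-alpha-fluorotestosterone present. After 24 h dosing, reporter mRNA quantified by RT-PCR, fluorescent labelling and capillary electrophoresis; gain of signal versus DMSO.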

In assay [10] the target is Nuclear receptor subfamily 1 group I member 2 (Mus musculus) (UniProt O54915). As to the kind of experiment: ATG_mPXR_XSP1: Attagene TRANS-FACTORIAL Multi-Species (XSP1) HepG2 Assay for mouse Pregnane X Receptor (PXR) (AID 2283803). The essentials: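 Transiently transfected HepG2 cells expressing a receptor-Gal4 chimera drive a GAL4-UAS reporter; 3 nM 6-alpha-fluorotestosterone included. Reporter mRNA read 24 h post-dose by RT-PCR and capillary electrophoresis; gain of signal relative to DMSO.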
Sequence of Nuclear receptor subfamily 1 group I member 2 (Mus musculus) (O54915 whole entry, looked up, the tested form may be a part): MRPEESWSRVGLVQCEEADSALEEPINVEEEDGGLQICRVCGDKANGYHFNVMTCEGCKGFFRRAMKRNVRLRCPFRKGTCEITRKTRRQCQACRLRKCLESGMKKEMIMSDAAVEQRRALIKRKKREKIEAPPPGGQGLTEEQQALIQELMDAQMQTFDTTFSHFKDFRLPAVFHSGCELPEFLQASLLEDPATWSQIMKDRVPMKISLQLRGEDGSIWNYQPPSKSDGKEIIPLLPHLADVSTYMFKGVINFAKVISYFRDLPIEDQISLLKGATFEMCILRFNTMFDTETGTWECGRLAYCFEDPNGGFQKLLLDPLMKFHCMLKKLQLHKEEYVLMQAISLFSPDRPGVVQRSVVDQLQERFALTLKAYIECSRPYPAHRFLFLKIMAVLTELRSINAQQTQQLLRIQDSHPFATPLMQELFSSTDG

Assay [11] has as its target human Thyroid hormone Receptor alpha (TRa), THRA (gene 7067) (UniProt P10827). As to the kind of experiment: ATG_hTRa_XSP1: Attagene TRANS-FACTORIAL Multi-Species (XSP1) HepG2 Assay for human Thyroid hormone Receptor alpha (TRa) (AID 2283805). The essentials:
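HepG2 cells transiently transfected with GAL4-UAS reporter units expressing chimeric NR-Gal4 proteins, dosed 24 hours with 3 nM 6-alpha-fluorotestosterone present. Reporter mRNA measured by RT-PCR and capillary electrophoresis; gain of signal fitted versus DMSO.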

Assay [12] deals with turtle Thyroid Hormone Receptor, alpha (TRa), gene 101949057. As to the kind of experiment: ATG_trTRa_XSP1: Attagene TRANS-FACTORIAL Multi-Species (XSP1) HepG2 Assay for turtle Thyroid Hormone Receptor, alpha (TRa) (AID 2283806). The procedure, abridged: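 HepG2 cells transiently transfected with GAL4-UAS reporter units and chimeric receptor-Gal4 constructs, with 3 nM 6-alpha-fluorotestosterone present. Reporter mRNA was quantified 24 h after dosing by RT-PCR, 6-FAM labelling and capillary electrophoresis; gain of signal versus DMSO.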

Assay [13] has as its target zebrafish Thyroid Hormone Receptor alpha (TRa), thraa (gene 30670) (UniProt Q98867). As to the kind of experiment: ATG_zfTRa_XSP1: Attagene TRANS-FACTORIAL Multi-Species (XSP1) HepG2 Assay for zebrafish Thyroid Hormone Receptor alpha (TRa) (AID 2283807). The procedure, abridged:
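HepG2 cells transiently transfected with GAL4-UAS reporter units including a zebrafish TRa–Gal4 chimera, dosed 24 h with 3 nM 6-alpha-fluorotestosterone present. Reporter mRNA quantified by RT-PCR and capillary electrophoresis; gain versus DMSO.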

Assay [14] concerns the target human Thyroid hormone Receptor beta (TRb), THRB (gene 7068) (UniProt P10828). As to the kind of experiment: ATG_hTRb_XSP1: Attagene TRANS-FACTORIAL Multi-Species (XSP1) HepG2 Assay for human Thyroid hormone Receptor beta (TRb) (AID 2283808). The procedure, abridged:
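HepG2 cells transiently transfected with reporter units driving GAL4-UAS reporters for chimeric NR-Gal4 proteins; 24 h chemical exposure with 3 nM 6-alpha-fluorotestosterone present. Reporter mRNA quantified by RT-PCR and capillary electrophoresis, gain of signal versus DMSO.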

Assay [15] addresses zebrafish Thyroid Hormone Receptor beta (TRb), thrb (gene 30607) (UniProt Q9PVE4). In words: ATG_zfTRb_XSP1: Attagene TRANS-FACTORIAL Multi-Species (XSP1) HepG2 Assay for zebrafish Thyroid Hormone Receptor beta (TRb) (AID 2283809). The procedure, abridged: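 HepG2 cells transiently transfected with multiplexed GAL4-UAS reporter units expressing chimeric zebrafish TRb–Gal4. Dosed 24 h with 3 nM 6-alpha-fluorotestosterone present; reporter mRNA measured by RT-PCR, HpaI digestion and capillary electrophoresis; gain of signal versus DMSO.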

The nature of assay [16]: ATG_XTT_Cytotoxicity_XSP1: Cytotoxicity Assessment in the Attagene TRANS-FACTORIAL Multi-Species (XSP1) HepG2 Assay (AID 2283810). The procedure, abridged:
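XTT viability readout taken at 24 hours post-dosing in HepG2 liver cells co-treated with 3 nM 6-alpha-fluorotestosterone. Signal loss relative to DMSO controls reflects cytotoxicity.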

In assay [17] the target is GAL4 Transcription Factor (Internal Marker), GAL4 (gene 855828) (UniProt P04386). In words: ATG_GAL4_XSP2: Attagene TRANS-FACTORIAL Multi-Species (XSP2) HepG2 Assay for GAL4 Transcription Factor (Internal Marker) (AID 2283814).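 Further: GAL4 reporter mRNA background control in MRTU transfected cells not a receptor target.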 The essentials: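 HepG2 cells transiently transfected with GAL4-UAS reporter units, stimulated with 3 nM 6-alpha-fluorotestosterone plus 1.5 nM norgestrel, dosed 24 h. Reporter mRNA by RT-PCR/capillary electrophoresis; gain-of-signal fit versus DMSO, background control.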
Sequence of GAL4 Transcription Factor (Internal Marker), GAL4 (gene 855828) (P04386 whole entry, looked up, the tested form may be a part): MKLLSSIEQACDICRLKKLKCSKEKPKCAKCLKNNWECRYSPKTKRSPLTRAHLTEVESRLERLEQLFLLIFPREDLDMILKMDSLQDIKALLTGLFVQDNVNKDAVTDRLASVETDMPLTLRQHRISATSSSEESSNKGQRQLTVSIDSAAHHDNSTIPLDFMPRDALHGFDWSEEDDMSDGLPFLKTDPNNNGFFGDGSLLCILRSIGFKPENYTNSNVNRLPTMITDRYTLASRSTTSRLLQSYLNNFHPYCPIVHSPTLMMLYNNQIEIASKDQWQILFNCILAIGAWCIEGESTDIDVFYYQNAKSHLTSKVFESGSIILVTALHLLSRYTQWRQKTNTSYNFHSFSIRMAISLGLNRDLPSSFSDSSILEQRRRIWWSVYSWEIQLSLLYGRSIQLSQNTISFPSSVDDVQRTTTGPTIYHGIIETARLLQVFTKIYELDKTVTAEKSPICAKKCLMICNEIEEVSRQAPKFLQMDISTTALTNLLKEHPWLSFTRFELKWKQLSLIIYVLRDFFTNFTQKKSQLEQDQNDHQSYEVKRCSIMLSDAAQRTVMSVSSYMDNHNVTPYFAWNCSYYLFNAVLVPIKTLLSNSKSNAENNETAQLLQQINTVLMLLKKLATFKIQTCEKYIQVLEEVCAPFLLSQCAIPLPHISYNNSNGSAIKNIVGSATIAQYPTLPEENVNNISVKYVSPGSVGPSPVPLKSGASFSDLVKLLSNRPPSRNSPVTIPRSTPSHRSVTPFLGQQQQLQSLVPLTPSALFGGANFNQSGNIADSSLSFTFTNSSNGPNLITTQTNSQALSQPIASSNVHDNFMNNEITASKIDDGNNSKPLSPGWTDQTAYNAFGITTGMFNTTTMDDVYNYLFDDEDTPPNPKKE

For assay [18], the system named is chicken Androgen Receptor (AR), gene 422165. In words: ATG_chAR_XSP2: Attagene TRANS-FACTORIAL Multi-Species (XSP2) HepG2 Assay for chicken Androgen Receptor (AR) (AID 2283819).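 Further: hits raise reporter mRNA above DMSO so potency is for activation.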 The essentials: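 HepG2 cells transiently transfected with chicken AR–GAL4 chimeric reporter constructs, stimulated with 3 nM 6-alpha-fluorotestosterone plus 1.5 nM norgestrel, dosed 24 h. Reporter mRNA quantified by RT-PCR and capillary electrophoresis; gain of signal fitted versus DMSO.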

Assay [19] addresses Estrogen receptor (Homo sapiens) (UniProt P03372). As to the kind of experiment: ATG_hERa_XSP2: Attagene TRANS-FACTORIAL Multi-Species (XSP2) HepG2 Assay for human Estrogen Receptor (ERa) (AID 2283827). The essentials: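 HepG2 cells transiently transfected with multiplexed GAL4-UAS reporters driven by chimeric receptor-Gal4 proteins, dosed 24 h with 3 nM 6-alpha-fluorotestosterone and 1.5 nM norgestrel present. Reporter mRNA by RT-PCR and capillary electrophoresis; gain-of-signal fit versus DMSO.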

Assay [20] is described as follows: ATG_M_19_XSP2: Attagene TRANS-FACTORIAL Multi-Species (XSP2) HepG2 Assay for M32 Transcription Factor (Internal Marker) (AID 2283822). The essentials:
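Internal background marker in a multi-species nuclear receptor TRANS panel: transfected HepG2 cells exposed 24 h, with 3 nM 6-alpha-fluorotestosterone and 1.5 nM norgestrel present. Readout is RT-PCR of reporter transcripts resolved by capillary electrophoresis, gain-of-signal versus DMSO.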

Values joined by “and” are separate entries in the source; they are usually repeats but may differ in a detail not shown here. Equal entries are not always repeated. Results filed as inconclusive are left out. Some structures have more than one record in an assay (separate samples or runs), and their calls can disagree. Active and inactive are the calls of the source. How the source made its calls: active means hit-call score of the fitted dose curve at least 0.9, where 1 is the maximum; inconclusive means response in the unintended direction; inactive means score below 0.9.

Sequence of zebrafish Estrogen Receptor (ER1), esr1 (gene 259252) (P57717 whole entry, looked up, the tested form may be a part): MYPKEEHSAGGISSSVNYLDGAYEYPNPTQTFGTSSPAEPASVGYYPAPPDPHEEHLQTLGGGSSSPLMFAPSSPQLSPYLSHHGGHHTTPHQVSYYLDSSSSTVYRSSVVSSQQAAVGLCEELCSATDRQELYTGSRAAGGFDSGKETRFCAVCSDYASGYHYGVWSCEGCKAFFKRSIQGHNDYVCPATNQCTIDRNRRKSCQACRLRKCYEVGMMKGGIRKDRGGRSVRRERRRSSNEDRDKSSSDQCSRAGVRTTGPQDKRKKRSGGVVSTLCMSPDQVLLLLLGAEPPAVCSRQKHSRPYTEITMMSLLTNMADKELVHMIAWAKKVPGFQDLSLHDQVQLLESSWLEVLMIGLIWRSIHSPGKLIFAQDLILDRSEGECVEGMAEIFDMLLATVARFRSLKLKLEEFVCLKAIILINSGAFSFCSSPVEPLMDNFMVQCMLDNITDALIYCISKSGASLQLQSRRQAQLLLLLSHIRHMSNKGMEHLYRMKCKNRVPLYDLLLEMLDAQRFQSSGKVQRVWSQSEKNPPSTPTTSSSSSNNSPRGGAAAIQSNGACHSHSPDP
Sequence of Estrogen receptor beta (Homo sapiens) (Q92731 whole entry, looked up, the tested form may be a part): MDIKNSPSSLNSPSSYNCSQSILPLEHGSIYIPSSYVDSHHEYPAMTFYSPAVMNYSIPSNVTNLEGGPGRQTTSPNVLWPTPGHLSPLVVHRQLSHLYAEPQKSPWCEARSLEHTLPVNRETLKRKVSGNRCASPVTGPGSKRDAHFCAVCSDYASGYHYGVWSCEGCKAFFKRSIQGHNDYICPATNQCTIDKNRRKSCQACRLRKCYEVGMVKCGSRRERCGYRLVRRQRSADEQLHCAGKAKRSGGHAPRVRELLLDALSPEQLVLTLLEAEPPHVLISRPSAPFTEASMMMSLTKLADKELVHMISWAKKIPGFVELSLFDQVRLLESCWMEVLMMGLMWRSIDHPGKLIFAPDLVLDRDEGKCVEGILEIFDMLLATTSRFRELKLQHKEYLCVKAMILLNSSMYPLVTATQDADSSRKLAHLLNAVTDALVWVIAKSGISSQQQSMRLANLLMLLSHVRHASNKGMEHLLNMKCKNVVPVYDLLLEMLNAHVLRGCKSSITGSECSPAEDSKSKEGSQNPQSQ
Sequence of chicken Estrogen Receptor (ERa), ESR1 (gene 396099) (P06212 whole entry, looked up, the tested form may be a part): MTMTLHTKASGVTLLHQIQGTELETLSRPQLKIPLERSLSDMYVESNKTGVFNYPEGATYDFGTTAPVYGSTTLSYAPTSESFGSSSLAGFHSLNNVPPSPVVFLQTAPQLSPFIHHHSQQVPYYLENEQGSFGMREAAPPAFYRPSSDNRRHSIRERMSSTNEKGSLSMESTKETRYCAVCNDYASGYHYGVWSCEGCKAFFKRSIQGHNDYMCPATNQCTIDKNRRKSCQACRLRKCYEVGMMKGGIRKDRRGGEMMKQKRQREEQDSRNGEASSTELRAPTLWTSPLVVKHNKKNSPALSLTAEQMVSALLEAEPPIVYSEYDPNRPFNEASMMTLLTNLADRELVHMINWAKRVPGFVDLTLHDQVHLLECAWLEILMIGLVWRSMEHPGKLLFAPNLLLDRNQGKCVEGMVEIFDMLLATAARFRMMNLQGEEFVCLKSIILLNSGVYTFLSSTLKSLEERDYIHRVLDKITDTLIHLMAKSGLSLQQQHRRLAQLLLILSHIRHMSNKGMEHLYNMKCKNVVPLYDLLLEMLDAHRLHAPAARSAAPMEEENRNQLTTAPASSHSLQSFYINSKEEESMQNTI
Sequence of human Thyroid hormone Receptor alpha (TRa), THRA (gene 7067) (P10827 whole entry, looked up, the tested form may be a part): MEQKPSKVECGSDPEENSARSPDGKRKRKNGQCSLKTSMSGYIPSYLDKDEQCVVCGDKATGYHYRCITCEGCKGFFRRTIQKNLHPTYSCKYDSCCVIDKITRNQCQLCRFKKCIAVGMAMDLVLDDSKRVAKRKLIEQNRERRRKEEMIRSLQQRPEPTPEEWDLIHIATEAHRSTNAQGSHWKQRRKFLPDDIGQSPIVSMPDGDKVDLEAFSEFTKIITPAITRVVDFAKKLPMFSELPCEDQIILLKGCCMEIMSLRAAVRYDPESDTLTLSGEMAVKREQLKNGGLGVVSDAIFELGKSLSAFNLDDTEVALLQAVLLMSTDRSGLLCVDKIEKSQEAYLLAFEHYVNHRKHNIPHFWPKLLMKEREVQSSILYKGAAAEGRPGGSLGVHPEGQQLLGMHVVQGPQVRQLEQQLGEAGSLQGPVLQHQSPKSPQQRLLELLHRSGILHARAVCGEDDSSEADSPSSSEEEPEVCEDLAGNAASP
Sequence of Estrogen receptor (Homo sapiens) (P03372 whole entry, looked up, the tested form may be a part): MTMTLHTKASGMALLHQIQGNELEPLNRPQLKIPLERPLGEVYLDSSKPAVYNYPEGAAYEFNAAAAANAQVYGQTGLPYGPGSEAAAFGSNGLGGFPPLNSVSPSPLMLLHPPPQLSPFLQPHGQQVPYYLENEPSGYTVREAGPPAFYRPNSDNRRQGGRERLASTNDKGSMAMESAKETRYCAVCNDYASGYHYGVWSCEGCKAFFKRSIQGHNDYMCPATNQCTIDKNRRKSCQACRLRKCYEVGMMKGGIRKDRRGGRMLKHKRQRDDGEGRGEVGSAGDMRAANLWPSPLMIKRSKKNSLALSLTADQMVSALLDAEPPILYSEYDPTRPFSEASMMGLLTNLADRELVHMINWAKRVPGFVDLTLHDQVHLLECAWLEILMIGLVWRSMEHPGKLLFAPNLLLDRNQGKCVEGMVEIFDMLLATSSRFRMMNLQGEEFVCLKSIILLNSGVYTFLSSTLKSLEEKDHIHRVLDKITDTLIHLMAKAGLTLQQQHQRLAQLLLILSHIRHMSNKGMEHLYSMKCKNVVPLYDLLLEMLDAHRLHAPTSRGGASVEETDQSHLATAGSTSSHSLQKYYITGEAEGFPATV
Sequence of mouse Peroxisome Proliferator-activated Receptor gamma (PPARg), Pparg (gene 19016) (P37238 whole entry, looked up, the tested form may be a part): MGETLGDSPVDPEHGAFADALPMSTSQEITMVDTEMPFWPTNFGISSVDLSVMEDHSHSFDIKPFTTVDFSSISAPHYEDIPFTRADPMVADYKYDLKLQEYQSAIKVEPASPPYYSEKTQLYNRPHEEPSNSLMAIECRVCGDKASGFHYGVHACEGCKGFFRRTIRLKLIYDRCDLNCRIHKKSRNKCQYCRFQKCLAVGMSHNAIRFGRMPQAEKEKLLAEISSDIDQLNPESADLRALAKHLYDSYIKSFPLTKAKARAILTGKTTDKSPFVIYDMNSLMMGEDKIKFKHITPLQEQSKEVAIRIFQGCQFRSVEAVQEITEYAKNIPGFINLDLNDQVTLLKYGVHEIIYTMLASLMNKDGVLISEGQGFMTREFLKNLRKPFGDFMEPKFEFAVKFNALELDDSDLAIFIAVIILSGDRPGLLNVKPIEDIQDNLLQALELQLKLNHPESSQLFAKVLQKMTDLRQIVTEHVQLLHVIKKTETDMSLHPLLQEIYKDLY
Sequence of zebrafish Thyroid Hormone Receptor alpha (TRa), thraa (gene 30670) (Q98867 whole entry, looked up, the tested form may be a part): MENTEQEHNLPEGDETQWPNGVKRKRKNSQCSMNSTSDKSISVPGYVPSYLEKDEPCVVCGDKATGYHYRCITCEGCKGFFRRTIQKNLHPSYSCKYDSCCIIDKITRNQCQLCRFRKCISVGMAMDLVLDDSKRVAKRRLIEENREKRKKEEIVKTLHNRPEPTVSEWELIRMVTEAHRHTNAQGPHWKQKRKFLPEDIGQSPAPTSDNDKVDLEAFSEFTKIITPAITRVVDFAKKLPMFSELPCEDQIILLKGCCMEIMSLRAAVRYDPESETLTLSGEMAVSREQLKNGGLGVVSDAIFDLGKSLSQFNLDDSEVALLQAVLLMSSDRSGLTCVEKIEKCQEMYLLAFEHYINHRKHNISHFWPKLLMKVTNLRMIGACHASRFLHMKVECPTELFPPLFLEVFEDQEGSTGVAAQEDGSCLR

What is called AC50 is the concentration at which the activity in the assay is half-maximal. For the compound `Oc1ccc2c(c1)-c1ccccc1C2`, the result in assay [1] and in assay [6] was inactive. In addition, the AC50 in assay [2] was 6.32 µM (active) and 3.91 µM (active); in [3], 5.52 µM (active) and 2.58 µM (active); in [4] it was 14.7 µM (active) and 6.87 µM (active); in assay [5], 4.69 µM (active) and 2.17 µM (active); in assay [6], 2.55 µM (active); in [7], 4.78 µM (active) and 2.89 µM (active). Moreover, the AC50 in assay [8] was 21.4 µM (active) and 12.1 µM (active).
With `O=P(OC(CCl)CCl)(OC(CCl)CCl)OC(CCl)CCl`, the AC50 in assay [9] is 25.8 µM (active); in assay [10] it was 0.447 µM (active); in assay [19] it was 7.39 µM (active). Besides, the compound was called inactive in assay [11], in [12], in assay [13], in assay [14], in [15] and in assay [16]. The compound was classed as inactive in assay [1], in [2], in assay [3], in assay [17], in [4] and in assay [5]. Also, the compound was classed as inactive in [18], in [7] and in [8].
In the case of `Clc1nc(Cl)c(Cl)c(Cl)c1Cl`, the half-maximal activity concentration (AC50) in [2] was 26.2 µM (active) and 151 µM (active); in [5] it was 26.6 µM (active) and 86.3 µM (active); in [7] it was 100 µM (active); in [8] it was 184 µM (active). Moreover, the compound was called inactive in [3], in [4], in assay [6], in [7], in [20] and in assay [8].
